The values below come from PubChem BioAssay AID2665 (Vanderbilt High Throughput Screening Facility, 2010).

In this assay the target is Muscarinic acetylcholine receptor M1 (Rattus norvegicus) (UniProt P08482). Kind of assay: M5 positive allosteric modulators, analog testing, SAR follow-up, CHO cells, calcium, ACh EC10, single 30 µM (AID 2665).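 Also: 100% = response to a maximal acetylcholine concentration.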 The note with it: rat M1 potentiation, CHO calcium; at 30 µM; stronger effect = higher value.
Regarding `O=C1C(=O)N(Cc2ccc(C(F)(F)F)cc2)c2ccc(Cl)cc21`, the % ACh max response is 44.1%. The value for `O=C1C(=O)N(Cc2ccccc2Cl)c2ccc(Cl)cc21` was 21.3%.

In the case of `O=C1C(=O)N(Cc2c(F)cccc2F)c2ccc(Cl)cc21`, the % ACh max response was determined as 27.3%. Next, `COc1ccc(CN2C(=O)C(=O)c3cc(C)ccc32)cc1`: 14.1%; `COc1cccc(CN2C(=O)C(=O)c3ccccc32)c1`: 19.4%; `Cc1ccc2c(c1)C(=O)C(=O)N2Cc1ccc(C(F)(F)F)cc1`: 22.9%. The value for `O=C1C(=O)N(Cc2c(F)cccc2F)c2ccccc21` was 36.6%; that for `O=C1C(=O)N(Cc2ccc(Br)cc2F)c2c(Cl)ccc(Cl)c21` was 9.93%; that for `COc1ccc(CN2C(=O)C(=O)c3c(Cl)ccc(Cl)c32)cc1` was 18.6%. Next, `O=C1C(=O)N(Cc2c(F)cccc2F)c2c(F)cccc21`: 33.1%; `O=C1C(=O)N(Cc2ccc(C(F)(F)F)cc2)c2ccc(OC(F)(F)F)cc21`: 25.7%. For `Cc1ccccc1CN1C(=O)C(=O)c2cccc(Cl)c21`, the % ACh max response stood at 32.8%. The value for `O=C1C(=O)N(Cc2ccccc2F)c2ccc(Cl)cc21` was 23%. Next, `COc1ccc(CCN2C(=O)C(=O)c3ccccc32)cc1`: 38.6%; `O=C1C(=O)N(Cc2ccccc2F)c2c(Cl)cccc21`: 50.4%; `O=C1C(=O)N(Cc2ccc(-c3ccc(Cl)cc3)cc2)c2ccccc21`: 45.1%.

With `O=C1C(=O)N(Cc2ccccc2C(F)(F)F)c2c(Cl)ccc(Cl)c21`, the % ACh max response was found to be 21.1%. With `O=C1C(=O)N(Cc2ccccc2F)c2c(Cl)ccc(Cl)c21`, the % ACh max response stood at 12.4%. Next, `Cc1ccccc1CN1C(=O)C(=O)c2cc(OC(F)(F)F)ccc21`: 26.2%.
